From ChEMBL document CHEMBL3988442, “University of Dundee, Small-Polar-MMV Screening Library” (2021) come the findings set out here.

Holding throughout (parameters): scale not given: direction of the effect not stated beside the values
Test [1] concerns the target Protein translocase subunit SecA (Escherichia coli (strain K12)) (UniProt P10408). In words: Assay to Identify E. coli SecA ATPase Inhibitors. Type of test: functional. To be noted: 30 µM.
Test [2] addresses T1, Ubiquitin-activating enzyme e1, putative (Leishmania donovani (strain BPK282A1)) (UniProt E9BSI1).
T1 sequence (whole entry): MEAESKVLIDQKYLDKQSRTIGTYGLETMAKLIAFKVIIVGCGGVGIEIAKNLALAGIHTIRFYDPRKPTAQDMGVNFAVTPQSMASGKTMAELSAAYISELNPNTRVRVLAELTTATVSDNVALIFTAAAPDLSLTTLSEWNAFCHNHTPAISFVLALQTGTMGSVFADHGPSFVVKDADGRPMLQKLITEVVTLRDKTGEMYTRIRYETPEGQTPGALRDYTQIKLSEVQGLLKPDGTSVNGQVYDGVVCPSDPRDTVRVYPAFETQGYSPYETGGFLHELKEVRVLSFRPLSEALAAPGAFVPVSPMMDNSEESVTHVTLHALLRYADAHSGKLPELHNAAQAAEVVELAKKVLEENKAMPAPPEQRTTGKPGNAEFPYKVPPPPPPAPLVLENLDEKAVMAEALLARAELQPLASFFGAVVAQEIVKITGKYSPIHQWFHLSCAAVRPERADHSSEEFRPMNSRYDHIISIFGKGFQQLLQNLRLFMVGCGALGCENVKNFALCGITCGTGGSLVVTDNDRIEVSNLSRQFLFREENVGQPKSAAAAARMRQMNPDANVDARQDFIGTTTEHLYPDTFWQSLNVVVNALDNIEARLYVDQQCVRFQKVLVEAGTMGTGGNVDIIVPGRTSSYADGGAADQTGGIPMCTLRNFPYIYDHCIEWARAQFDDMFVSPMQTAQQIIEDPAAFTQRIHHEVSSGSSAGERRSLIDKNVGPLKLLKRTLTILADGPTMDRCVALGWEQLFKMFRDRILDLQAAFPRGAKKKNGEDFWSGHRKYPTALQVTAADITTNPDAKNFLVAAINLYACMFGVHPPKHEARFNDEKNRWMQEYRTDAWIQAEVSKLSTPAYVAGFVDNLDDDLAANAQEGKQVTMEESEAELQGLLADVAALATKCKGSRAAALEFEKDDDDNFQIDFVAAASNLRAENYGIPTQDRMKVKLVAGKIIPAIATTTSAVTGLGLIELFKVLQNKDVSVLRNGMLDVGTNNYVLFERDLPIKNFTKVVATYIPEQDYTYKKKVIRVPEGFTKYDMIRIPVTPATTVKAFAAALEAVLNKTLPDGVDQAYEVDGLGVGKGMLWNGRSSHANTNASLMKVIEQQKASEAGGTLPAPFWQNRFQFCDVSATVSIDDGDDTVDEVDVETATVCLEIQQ
In words: Leishmania donovani Ubiquitin Activating Enzyme (LdE1). It is filed as functional. Particulars: 30 µM.

For test [3], the target named is AMP-activated protein kinase, AMPK (Homo sapiens) (UniProt P54646+O43741+P54619+Q9UGJ0+Q9Y478+Q13131+Q9UGI9). In words: AMP-dependent Kinase enzyme assay. An in vitro enzyme assay that detects ADP turnover that is directly proportional to AMPK activity. This uses naive AMPK that is activated during the assay with MK-8722. Particulars: 30 µM. Type of test: functional.

The target in test [4] is Sialic acid-binding Ig-like lectin 9 (Homo sapiens) (UniProt Q9Y336). In words: Hs-Siglec9 ALPHAscreen SOP 20170721. Particulars: 10 µM.
Sialic acid-binding Ig-like lectin 9 (Homo sapiens), sequence (Q9Y336 whole entry): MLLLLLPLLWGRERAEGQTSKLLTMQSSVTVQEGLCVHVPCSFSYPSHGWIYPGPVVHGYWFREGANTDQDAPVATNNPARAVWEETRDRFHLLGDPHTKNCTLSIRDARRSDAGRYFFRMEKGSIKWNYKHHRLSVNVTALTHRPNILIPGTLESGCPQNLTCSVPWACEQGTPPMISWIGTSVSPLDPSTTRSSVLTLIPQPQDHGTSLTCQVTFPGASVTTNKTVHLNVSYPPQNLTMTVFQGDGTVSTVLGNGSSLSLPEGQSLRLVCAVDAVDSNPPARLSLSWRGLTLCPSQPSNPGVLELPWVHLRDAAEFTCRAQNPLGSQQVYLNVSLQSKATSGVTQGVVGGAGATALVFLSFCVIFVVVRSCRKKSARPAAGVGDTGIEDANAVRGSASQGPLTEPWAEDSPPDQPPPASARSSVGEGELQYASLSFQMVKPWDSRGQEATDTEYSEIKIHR
The subject of test [5] is Trypanosoma cruzi. In words: Trypanosoma cruzi phosphomannomutase and mannose-1-phosphate guanylyltransferase assay. It is filed as functional. Particulars: 10 µM.
Test [6] concerns the target T2, Arginase-2, mitochondrial (Homo sapiens) (UniProt P78540).
T2 sequence (whole entry): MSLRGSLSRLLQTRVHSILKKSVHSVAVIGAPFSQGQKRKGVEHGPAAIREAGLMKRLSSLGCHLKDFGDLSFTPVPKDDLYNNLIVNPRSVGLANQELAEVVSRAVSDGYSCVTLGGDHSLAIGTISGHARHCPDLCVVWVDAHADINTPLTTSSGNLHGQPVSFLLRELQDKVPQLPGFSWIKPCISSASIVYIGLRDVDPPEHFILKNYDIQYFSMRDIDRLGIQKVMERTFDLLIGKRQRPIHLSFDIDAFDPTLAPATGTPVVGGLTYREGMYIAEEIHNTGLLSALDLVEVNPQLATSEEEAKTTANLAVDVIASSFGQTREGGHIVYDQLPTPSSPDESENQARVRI
Nature of the test: in vitro enzyme assay to detect the production of urea directly proportional to the activity of Arginase II. Further: in the data most compounds retested in dose-response had high values. To be noted: 33.3 µM. Type of test: functional.

Test [7] concerns the target T3, Proteasome subunit beta (Trypanosoma cruzi) (UniProt O96673).
T3 sequence (whole entry): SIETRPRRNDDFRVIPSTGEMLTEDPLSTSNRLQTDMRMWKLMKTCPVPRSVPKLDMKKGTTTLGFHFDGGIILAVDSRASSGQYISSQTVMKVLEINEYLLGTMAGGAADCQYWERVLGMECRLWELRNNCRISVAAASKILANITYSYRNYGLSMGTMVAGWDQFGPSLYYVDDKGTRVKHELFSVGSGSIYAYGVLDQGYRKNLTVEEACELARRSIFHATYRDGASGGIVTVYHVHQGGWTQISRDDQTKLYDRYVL
Nature of the test: Trypanosoma cruzi proteasome chymotrypsin-like activity (TcProtChymo) assay. Further: in the data most compounds retested in dose-response had high values. Type of test: functional. To be noted: 9.37 µM.

For test [8], the species on record is Homo sapiens. In words: To identify inhibition of the IFN signalling (Jak-Stat) pathway via expression of an eGFP reporter gene under the control of an IFN-stimulated response element (ISRE) containing MxA promoter. Particulars: 30 µM. It is filed as functional. In general terms: Reporter assays use an easily measured gene product as a stand-in for the process of interest.

Test [9] addresses T4, Tyrosyl-tRNA synthetase, putative (Trypanosoma cruzi (strain CL Brener)) (UniProt Q4DSP6).
T4 sequence (whole entry): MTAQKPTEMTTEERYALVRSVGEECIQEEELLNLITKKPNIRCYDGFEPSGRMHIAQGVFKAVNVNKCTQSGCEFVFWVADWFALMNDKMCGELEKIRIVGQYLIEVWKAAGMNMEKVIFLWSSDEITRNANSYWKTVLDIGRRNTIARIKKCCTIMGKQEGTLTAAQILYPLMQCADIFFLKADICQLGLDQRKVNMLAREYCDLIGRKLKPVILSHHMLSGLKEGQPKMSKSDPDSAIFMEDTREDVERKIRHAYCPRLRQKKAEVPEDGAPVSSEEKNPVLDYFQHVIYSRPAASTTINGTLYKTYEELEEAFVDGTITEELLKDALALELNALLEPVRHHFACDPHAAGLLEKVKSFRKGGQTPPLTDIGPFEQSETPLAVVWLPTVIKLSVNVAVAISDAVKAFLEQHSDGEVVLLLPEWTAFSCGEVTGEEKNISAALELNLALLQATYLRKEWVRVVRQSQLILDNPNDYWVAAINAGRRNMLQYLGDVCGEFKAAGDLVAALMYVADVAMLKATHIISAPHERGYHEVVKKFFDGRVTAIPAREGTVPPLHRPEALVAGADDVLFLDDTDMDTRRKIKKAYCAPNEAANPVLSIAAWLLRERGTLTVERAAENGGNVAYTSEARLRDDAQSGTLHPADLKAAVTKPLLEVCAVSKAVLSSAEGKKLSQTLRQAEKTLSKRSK
In words: Trypanosoma cruzi tyrosyl tRNA synthetase (TcYRS) _High Tyrosine SOP. Further: in the data most compounds retested in dose-response had high values. Type of test: functional. Particulars: 30 µM.

Test [10] has as its target T4, Tyrosyl-tRNA synthetase, putative (Trypanosoma cruzi (strain CL Brener)). In words: Trypanosoma cruzi tyrosyl tRNA synthetase (TcYRS) SOP. It is filed as functional. Particulars: 30 µM.
The target in test [11] is Chromo domain-containing protein 1 (Saccharomyces cerevisiae (strain ATCC 204508 / S288c) (Baker's yeast)) (UniProt P32657). In words: ScCHD-1 Enzyme Inhibition Assay. Further: in the data most compounds retested in dose-response had high values. Type of test: functional. Particulars: 30 µM.
Chromo domain-containing protein 1 (Saccharomyces cerevisiae (strain ATCC 204508 / S288c) (Baker's yeast)), sequence (P32657 whole entry, the tested form may be a part): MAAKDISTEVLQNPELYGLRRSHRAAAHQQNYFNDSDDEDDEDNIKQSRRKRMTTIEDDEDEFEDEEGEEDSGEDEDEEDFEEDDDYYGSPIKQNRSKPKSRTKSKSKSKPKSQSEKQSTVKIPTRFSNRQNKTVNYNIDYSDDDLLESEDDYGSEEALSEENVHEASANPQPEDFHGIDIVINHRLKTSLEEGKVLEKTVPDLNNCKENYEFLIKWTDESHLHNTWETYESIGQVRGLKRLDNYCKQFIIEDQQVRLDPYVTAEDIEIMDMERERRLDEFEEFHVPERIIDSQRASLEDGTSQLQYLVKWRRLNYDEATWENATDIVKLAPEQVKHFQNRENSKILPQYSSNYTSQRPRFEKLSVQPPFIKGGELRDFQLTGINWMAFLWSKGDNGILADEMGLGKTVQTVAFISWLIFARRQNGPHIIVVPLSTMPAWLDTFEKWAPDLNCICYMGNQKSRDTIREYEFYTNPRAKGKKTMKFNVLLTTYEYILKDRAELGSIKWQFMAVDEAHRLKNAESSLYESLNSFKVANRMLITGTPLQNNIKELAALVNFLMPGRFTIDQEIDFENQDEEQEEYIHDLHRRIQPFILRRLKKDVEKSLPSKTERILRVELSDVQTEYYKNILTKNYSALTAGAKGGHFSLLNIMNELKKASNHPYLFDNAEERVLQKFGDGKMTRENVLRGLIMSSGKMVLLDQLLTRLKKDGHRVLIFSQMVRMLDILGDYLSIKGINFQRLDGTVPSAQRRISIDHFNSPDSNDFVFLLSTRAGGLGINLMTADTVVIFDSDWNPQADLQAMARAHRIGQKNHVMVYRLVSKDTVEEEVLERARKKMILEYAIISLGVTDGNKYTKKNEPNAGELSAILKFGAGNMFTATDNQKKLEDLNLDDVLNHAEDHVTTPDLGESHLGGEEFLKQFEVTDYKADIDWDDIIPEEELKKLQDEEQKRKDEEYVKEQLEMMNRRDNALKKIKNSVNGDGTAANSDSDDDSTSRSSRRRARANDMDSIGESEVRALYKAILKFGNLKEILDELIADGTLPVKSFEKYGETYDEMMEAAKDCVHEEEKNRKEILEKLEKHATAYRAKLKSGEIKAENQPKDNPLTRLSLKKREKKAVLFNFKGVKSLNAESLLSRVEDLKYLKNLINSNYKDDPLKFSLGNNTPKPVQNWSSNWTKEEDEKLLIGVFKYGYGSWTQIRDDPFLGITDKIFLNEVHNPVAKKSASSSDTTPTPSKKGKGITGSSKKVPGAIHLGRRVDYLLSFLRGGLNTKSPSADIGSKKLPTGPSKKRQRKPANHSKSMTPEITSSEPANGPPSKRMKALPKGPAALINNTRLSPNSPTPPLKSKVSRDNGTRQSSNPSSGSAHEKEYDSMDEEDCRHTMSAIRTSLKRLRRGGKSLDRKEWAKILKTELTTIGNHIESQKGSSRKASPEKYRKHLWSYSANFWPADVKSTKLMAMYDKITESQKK

Each structure is given as a SMILES string. For some of these results: Potency and affinity values are given separately.

Protein translocase subunit SecA (Escherichia coli (strain K12)), sequence (P10408 whole entry): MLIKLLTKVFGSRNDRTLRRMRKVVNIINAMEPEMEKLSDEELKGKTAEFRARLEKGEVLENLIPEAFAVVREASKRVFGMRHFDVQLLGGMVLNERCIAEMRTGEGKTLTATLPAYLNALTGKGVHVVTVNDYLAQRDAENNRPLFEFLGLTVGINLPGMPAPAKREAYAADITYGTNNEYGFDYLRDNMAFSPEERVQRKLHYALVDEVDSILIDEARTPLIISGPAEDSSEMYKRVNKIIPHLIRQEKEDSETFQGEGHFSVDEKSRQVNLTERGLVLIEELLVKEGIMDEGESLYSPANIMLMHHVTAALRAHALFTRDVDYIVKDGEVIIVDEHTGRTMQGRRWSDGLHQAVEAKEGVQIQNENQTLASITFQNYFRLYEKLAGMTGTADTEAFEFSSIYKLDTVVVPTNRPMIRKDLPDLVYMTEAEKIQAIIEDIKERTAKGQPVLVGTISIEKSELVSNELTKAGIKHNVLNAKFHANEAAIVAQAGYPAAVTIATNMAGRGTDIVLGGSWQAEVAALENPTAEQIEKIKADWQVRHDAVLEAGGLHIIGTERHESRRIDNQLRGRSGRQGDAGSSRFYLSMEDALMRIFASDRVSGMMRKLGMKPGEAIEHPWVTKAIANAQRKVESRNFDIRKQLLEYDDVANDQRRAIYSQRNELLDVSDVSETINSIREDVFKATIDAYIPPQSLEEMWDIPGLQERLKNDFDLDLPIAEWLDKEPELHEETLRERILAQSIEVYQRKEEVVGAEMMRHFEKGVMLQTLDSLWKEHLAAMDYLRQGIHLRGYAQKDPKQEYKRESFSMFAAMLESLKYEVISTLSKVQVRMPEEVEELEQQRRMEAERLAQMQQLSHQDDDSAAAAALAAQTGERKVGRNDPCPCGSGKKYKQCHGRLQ

In the case of `CCc1csc(C2CCCN(C(=O)C3=NN(CC)C(=O)CC3)C2)n1` (stereo not drawn), the Percent Effect is -3.73% in [1]; 7.79% in [2]; -3.68% in [3]; 5.23% in [4]; 6.37% in test [5]; 2.13% in test [6]. Also, the Percent Effect in test [7] is -5.07%; in [8], 11.1%; in test [9], 4.85%; in test [10], 12.2%; in test [11], -7.52%.

Regarding `COCCNC(=O)[C@H]1CN(Cc2nccs2)C[C@H]2OCC[C@@H]12`, the Percent Effect is -3.36% in test [1]; 16.4% in test [2]; -2.81% in test [3]; 11.4% in [4]; 3.17% in [5]; 2.4% in test [6]. The Percent Effect in [7] was 6.25%; in [8] it was 15.8%; in test [9], 5.21%; in [10], 1.24%; in test [11] it was -0.333%.

For `CNC(=O)Cn1cc(C#N)c(=O)c2cc(Br)ccc21`, the Percent Effect in test [1] was -5.47%; in test [2] it was 13.3%; in test [3] it was -4.43%; in [4], 16.9%; in test [5] it was 7.3%; in test [6], 7.29%. Further, the Percent Effect in [7] was found to be 15.2%; in [8], 9.36%; in test [9], 3.83%; in test [10] it was 13.6%; in test [11], 38.7%.

As for `Cn1cccc1C(=O)NCc1cnc2n1CCN(C(=O)N1CCCC1)C2`, the Percent Effect is -5.97% in [1]; 16% in [2]; -1.93% in test [3]; 4.39% in test [4]; 6.18% in test [5]; -45% in test [6]. Further, the Percent Effect in [7] was 7.86%; in [8] it was 3.79%; in [9], 2.08%; in test [10], 12.5%; in test [11] it was -6.82%.

With `Cc1nn(C)c(C)c1C1CCCN1Cc1nc(C2CC2)no1` (stereo not drawn), the Percent Effect is -2.91% in test [1]; 16.2% in [2]; 0.977% in test [3]; -3.54% in test [4]; 6.22% in test [5]; -0.924% in [6]. Further, the Percent Effect was 15.6% in test [7]; 16.5% in [8]; 5.94% in [9]; 18.3% in test [10]; -7.69% in test [11].

For `CC(C)c1csc(C2CCCN(C(=O)Cn3ccccc3=O)C2)n1` (stereo not drawn), the Percent Effect in test [1] is -2.92%; in test [2], 2.63%; in test [3], 1.07%; in [4], -4.27%; in test [5] it was 8.27%; in test [6], -1.92%. For the same compound, the Percent Effect in [7] was 3.68%; in test [8], 10.9%; in test [9] it was 0.49%; in [10] it was 9.76%; in test [11] it was -9.15%.

With `Cc1ncnc2c1CCN(Cc1ccc3c(c1)OCO3)CC2`, the Percent Effect was -2.54% in test [1]; 13.7% in test [2]; -1.53% in test [3]; 8.83% in [4]; 3.97% in test [5]; 1.2% in [6]. Further, the Percent Effect in test [7] is 6.08%; in test [8], -10.2%; in test [9], 3.12%; in [10], 11.1%; in test [11] it was -2.7%.

Regarding `Cc1nn(C)c2c(NCc3ccccc3F)nc(C3CC3)nc12`, the Percent Effect is -4.24% in [1]; 13% in [2]; 15.3% in [3]; 12.8% in [4]; 9.14% in [5]; -63.5% in [6]. Also, the Percent Effect in test [7] was 20.6%; in [8], 38.1%; in [9] it was -3.23%; in test [10] it was 13.6%; in test [11], -3.61%.
